The record followed here is PubChem BioAssay (EPA / NIEHS).

Details in all cases: mRNA level, 48 h; actives raise or lower the signal
Read-out in one test: Caspase-3 (Homo sapiens) (UniProt P42574)
As to the kind of experiment: LTEA_HepaRG_CASP3: Life Technologies and Expression Analysis (LTEA) Assay for cysteine-aspartic acid protease (CASP3) using HepaRG (AID 2283477). The procedure, abridged: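 Transcript-level assay: CASP3 mRNA in human HepaRG after 48 h treatment, eight half-log concentrations from 100 uM in 0.5% DMSO, quantified by qRT-PCR.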

Read-out in test [1]: Cytochrome P450 (CYP1A2), CYP1A2 (gene 1544)
The test is described as follows: LTEA_HepaRG_CYP1A2: Life Technologies and Expression Analysis (LTEA) Assay for Cytochrome P450 (CYP1A2) using HepaRG (AID 2283479). The procedure, abridged: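 In duplicate wells, HepaRG cultures maintained in 0.5% DMSO were treated 48 h across an 8-point, half-log series topping at 100 uM; phenobarbital (1 mM) served as induction control. Expression was read by qRT-PCR.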

Read-out in test [2]: cysteine-aspartic acid protease (CASP8), CASP8 (gene 841)
The test is described as follows: LTEA_HepaRG_CASP8: Life Technologies and Expression Analysis (LTEA) Assay for cysteine-aspartic acid protease (CASP8) using HepaRG (AID 2283480). The gist of the method: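 Differentiated HepaRG cells in serum-free induction medium, 48 h exposure, eight-point half-log series from 100 uM in 0.5% DMSO, duplicates. CASP8 mRNA by qRT-PCR, normalized to ACTB, GAPDH, POLR2A; bidirectional fit versus DMSO.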

Read-out in test [3]: Cytochrome P450 (CYP2B6), CYP2B6 (gene 1555)
The test is described as follows: LTEA_HepaRG_CYP2B6: Life Technologies and Expression Analysis (LTEA) Assay for Cytochrome P450 (CYP2B6) using HepaRG (AID 2283481). The gist of the method: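 Human HepaRG, 48 h dosing, 0.5% DMSO vehicle, top dose 100 uM. CYP2B6 transcript by qRT-PCR, housekeeping-normalized, bidirectional curve fit.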

Read-out in test [4]: Cytochrome P450 2C19 (Homo sapiens) (UniProt P33261)
As to the kind of experiment: LTEA_HepaRG_CYP2C19: Life Technologies and Expression Analysis (LTEA) Assay for CYP2C19 using HepaRG (AID 2283482). The gist of the method:
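Endpoint: CYP2C19 mRNA change, bidirectional fit vs 0.5% DMSO. Cells: HepaRG, 48 h exposure, eight-point series topping at 100 uM. Quantitation: qRT-PCR normalized to ACTB, GAPDH, POLR2A.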

Read-out in the next test: CYP2C8 (gene 1558)
As to the kind of experiment: LTEA_HepaRG_CYP2C8: Life Technologies and Expression Analysis (LTEA) Assay for CYP2C8 using HepaRG (AID 2283483). The gist of the method: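 Differentiated HepaRG cells in serum-free induction medium exposed 48 h in duplicate to 8 half-log concentrations from 100 uM in 0.5% DMSO. CYP2C8 mRNA by qRT-PCR normalized to ACTB, GAPDH, POLR2A; bidirectional fit versus DMSO.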

Read-out in another test: CYP2C9 (gene 1559)
The test is described as follows: LTEA_HepaRG_CYP2C9: Life Technologies and Expression Analysis (LTEA) Assay for CYP2C9 using HepaRG (AID 2283484). The procedure, abridged:
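Differentiated human HepaRG cells in serum-free induction medium were exposed 48 h to chemicals in 8-point half-log series from 100 uM (0.5% DMSO), in duplicate. CYP2C9 mRNA was measured by qRT-PCR, normalized to ACTB/GAPDH/POLR2A, with bidirectional fitting versus DMSO.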

Read-out in another test: CYP2E1 (gene 1571)
As to the kind of experiment: LTEA_HepaRG_CYP2E1: Life Technologies and Expression Analysis (LTEA) Assay for CYP2E1 using HepaRG (AID 2283485). The gist of the method: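 Differentiated HepaRG cells were treated in duplicate for 48 h with chemicals in 0.5% DMSO, from 100 uM downward in half-log dilutions. RNA was then analysed by qRT-PCR for CYP2E1 induction or loss.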

Read-out in another test: CYP4A11 (gene 1579)
As to the kind of experiment: LTEA_HepaRG_CYP4A11: Life Technologies and Expression Analysis (LTEA) Assay for CYP4A11 using HepaRG (AID 2283486). The procedure, abridged:
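Human hepatic HepaRG cultures receive duplicate 48 h exposures across a concentration-response series topping at 100 uM. Expression changes in CYP4A11 are measured by qRT-PCR relative to DMSO controls.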

Read-out in test [5]: Cytochrome P450 3A4 (Homo sapiens) (UniProt P08684)
As to the kind of experiment: LTEA_HepaRG_CYP3A4: Life Technologies and Expression Analysis (LTEA) Assay for CYP3A4 using HepaRG (AID 2283487). The gist of the method:
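HepaRG, 48 h exposure, 8-pt CRC from 100 uM (half-log), 0.5% DMSO, duplicates; serum-free induction medium. Readout: CYP3A4 mRNA, qRT-PCR, ACTB/GAPDH/POLR2A normalization. Bidirectional fit vs DMSO.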

Read-out in test [6]: DNA damage-inducible transcript 3 (DDIT3), DDIT3 (gene 1649)
As to the kind of experiment: LTEA_HepaRG_DDIT3: Life Technologies and Expression Analysis (LTEA) Assay for DNA damage-inducible transcript 3 (DDIT3) using HepaRG (AID 2283488). The procedure, abridged:
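Changes in DDIT3 transcript, in either direction relative to 0.5% DMSO vehicle, were quantified by TaqMan qRT-PCR after 48 h chemical exposure of HepaRG cells at 8 concentrations, maximum 100 uM.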

Read-out in test [7]: Pro-epidermal growth factor (Homo sapiens) (UniProt P01133)
The test is described as follows: LTEA_HepaRG_EGF: Life Technologies and Expression Analysis (LTEA) Assay for Epidermal growth factor (EGF) using HepaRG (AID 2283489). The procedure, abridged: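 Concentration-response mRNA assay: HepaRG cells dosed 48 h (max 100 uM, 0.5% DMSO), EGF measured by qRT-PCR and normalized to ACTB/GAPDH/POLR2A.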

Read-out in test [8]: Early growth response protein 1 (EGR1) transcription factor, EGR1 (gene 1958)
The test is described as follows: LTEA_HepaRG_EGR1: Life Technologies and Expression Analysis (LTEA) Assay for Early growth response protein 1 (EGR1) transcription factor using HepaRG (AID 2283490). The gist of the method:
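Differentiated HepaRG cells in serum-free induction medium exposed 48 hours, duplicate, to 8 half-log concentrations up to 100 uM in 0.5% DMSO. EGR1 mRNA measured by TaqMan qRT-PCR, normalized to ACTB, GAPDH, POLR2A; bidirectional fit versus DMSO.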

Read-out in test [9]: Ezrin (EZR), EZR (gene 7430)
As to the kind of experiment: LTEA_HepaRG_EZR: Life Technologies and Expression Analysis (LTEA) Assay for Ezrin (EZR) using HepaRG (AID 2283491). The procedure, abridged:
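Read-out is EZR transcript level by qRT-PCR, normalized to three housekeeping genes and fitted bidirectionally against the DMSO control. Human HepaRG cells received test chemicals for 48 h at eight half-log concentrations up to 100 uM in 0.5% DMSO.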

Read-out in test [10]: Cytochrome P450 3A7 (Homo sapiens) (UniProt P24462)
As to the kind of experiment: LTEA_HepaRG_CYP3A7: Life Technologies and Expression Analysis (LTEA) Assay for CYP3A7 using HepaRG (AID 2283492). The procedure, abridged: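 qRT-PCR of CYP3A7 in HepaRG lysates after 48 h treatment; concentration-response (8 points, max 100 uM) analysed bidirectionally relative to 0.5% DMSO controls.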

Read-out in another test: CYP3A5 (gene 1577)
The test is described as follows: LTEA_HepaRG_CYP3A5: Life Technologies and Expression Analysis (LTEA) Assay for CYP3A5 using HepaRG (AID 2283493). The gist of the method: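 mRNA induction or loss of CYP3A5 assessed in HepaRG after 48 h dosing, 100 uM top concentration, duplicate wells; TaqMan qRT-PCR with ACTB, GAPDH, POLR2A normalization; 0.5% DMSO as negative control.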

Read-out in test [11]: Fatty Acid-Binding Protein 1 (FABP1), FABP1 (gene 2168)
As to the kind of experiment: LTEA_HepaRG_FABP1: Life Technologies and Expression Analysis (LTEA) Assay for Fatty Acid-Binding Protein 1 (FABP1) using HepaRG (AID 2283494). The gist of the method:
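Differentiated human HepaRG cells exposed 48 h in serum-free induction medium to eight half-log concentrations up to 100 uM (0.5% DMSO), duplicate. FABP1 mRNA by qRT-PCR, normalised to ACTB, GAPDH, POLR2A; bidirectional fitting against DMSO.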

Read-out in test [12]: Cytochrome P450 4A22 (Homo sapiens) (UniProt Q5TCH4)
The test is described as follows: LTEA_HepaRG_CYP4A22: Life Technologies and Expression Analysis (LTEA) Assay for Cytochrome P450 4A22 (CYP4A22) using HepaRG (AID 2283495). The procedure, abridged: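 Concentration-response (8 points, max 100 uM, 0.5% DMSO) in human HepaRG liver cells after 48 h exposure. CYP4A22 mRNA by TaqMan qRT-PCR with housekeeping-gene normalization.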

Read-out in test [13]: Cytochrome P450 7A1 (Homo sapiens) (UniProt P22680)
The test is described as follows: LTEA_HepaRG_CYP7A1: Life Technologies and Expression Analysis (LTEA) Assay for Cytochrome P450 7A1 (CYP7A1) using HepaRG (AID 2283496). The procedure, abridged:
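Gene expression endpoint in human HepaRG liver cells treated for 48 h with test chemicals (up to 100 uM, 0.5% DMSO). Values come from bidirectional concentration-response fitting versus DMSO.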

Read-out in test [14]: Cytochrome P450 (CYP24A1), CYP24A1 (gene 1591)
The test is described as follows: LTEA_HepaRG_CYP24A1: Life Technologies and Expression Analysis (LTEA) Assay for Cytochrome P450 (CYP24A1) using HepaRG (AID 2283478). The procedure, abridged:
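Gene expression of CYP24A1 by TaqMan qRT-PCR in HepaRG after 48 h treatment, highest concentration 100 uM; activity fitted in both directions relative to DMSO vehicle.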

Active and inactive are the calls of the source. The calls were made as follows: active = hit-call score of the fitted dose curve at least 0.9, where 1 is the maximum; inactive = score below 0.9.

Chain of Caspase-3 (Homo sapiens) (P42574 whole entry, looked up): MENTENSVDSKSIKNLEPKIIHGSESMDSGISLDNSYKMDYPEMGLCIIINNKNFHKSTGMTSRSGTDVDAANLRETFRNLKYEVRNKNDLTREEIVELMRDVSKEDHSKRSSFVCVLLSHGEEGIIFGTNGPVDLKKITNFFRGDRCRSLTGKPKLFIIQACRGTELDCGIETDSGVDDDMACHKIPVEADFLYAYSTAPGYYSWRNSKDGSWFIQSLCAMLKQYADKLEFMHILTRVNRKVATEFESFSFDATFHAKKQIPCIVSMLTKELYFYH
Chain of Cytochrome P450 2C19 (Homo sapiens) (P33261 whole entry, looked up): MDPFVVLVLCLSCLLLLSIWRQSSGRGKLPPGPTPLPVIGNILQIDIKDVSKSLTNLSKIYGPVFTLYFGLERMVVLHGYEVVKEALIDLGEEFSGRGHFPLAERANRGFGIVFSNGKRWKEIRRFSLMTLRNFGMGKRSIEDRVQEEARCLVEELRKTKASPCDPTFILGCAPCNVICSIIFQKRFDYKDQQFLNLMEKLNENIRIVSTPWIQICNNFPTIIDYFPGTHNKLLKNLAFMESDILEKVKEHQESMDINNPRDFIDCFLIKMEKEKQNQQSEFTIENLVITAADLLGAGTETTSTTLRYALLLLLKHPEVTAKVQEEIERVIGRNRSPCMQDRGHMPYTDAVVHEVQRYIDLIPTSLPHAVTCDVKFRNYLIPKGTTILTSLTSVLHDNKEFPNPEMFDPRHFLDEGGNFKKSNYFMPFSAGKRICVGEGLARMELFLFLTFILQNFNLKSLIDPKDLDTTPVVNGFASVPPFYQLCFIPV
Chain of Cytochrome P450 3A7 (Homo sapiens) (P24462 whole entry, looked up): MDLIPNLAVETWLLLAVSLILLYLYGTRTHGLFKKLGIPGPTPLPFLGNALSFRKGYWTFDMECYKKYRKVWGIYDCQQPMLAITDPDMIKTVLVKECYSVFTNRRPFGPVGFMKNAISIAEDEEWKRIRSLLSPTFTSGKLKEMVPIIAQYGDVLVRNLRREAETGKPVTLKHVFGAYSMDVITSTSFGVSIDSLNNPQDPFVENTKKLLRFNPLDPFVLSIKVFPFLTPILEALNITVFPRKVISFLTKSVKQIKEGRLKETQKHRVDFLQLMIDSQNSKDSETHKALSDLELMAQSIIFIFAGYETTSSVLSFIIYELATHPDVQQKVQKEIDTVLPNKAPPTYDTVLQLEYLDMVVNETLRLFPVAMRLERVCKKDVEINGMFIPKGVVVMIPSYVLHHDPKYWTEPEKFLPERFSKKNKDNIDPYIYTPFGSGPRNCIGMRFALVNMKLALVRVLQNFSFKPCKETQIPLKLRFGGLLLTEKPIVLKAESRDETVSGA
Chain of Cytochrome P450 3A4 (Homo sapiens) (P08684 whole entry, looked up): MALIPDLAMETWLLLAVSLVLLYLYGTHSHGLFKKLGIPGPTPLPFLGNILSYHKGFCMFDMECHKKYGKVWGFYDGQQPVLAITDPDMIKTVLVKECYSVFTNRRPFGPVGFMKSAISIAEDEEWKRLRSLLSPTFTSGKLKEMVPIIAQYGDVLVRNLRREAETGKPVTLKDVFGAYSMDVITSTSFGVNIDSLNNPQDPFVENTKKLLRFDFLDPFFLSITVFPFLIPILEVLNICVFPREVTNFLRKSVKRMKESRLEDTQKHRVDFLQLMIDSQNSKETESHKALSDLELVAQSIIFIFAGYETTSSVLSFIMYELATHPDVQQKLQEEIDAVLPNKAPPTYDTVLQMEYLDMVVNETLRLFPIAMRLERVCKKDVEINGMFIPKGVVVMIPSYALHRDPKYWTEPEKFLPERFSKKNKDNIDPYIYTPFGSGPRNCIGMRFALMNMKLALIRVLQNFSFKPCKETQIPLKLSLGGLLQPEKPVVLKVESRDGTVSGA

For the molecule `CCNc1cccc(C)c1`, the call (with Caspase-3 (Homo sapiens); in [1]; in [2]; in test [3]; in test [4]; with CYP2C8 (gene 1558)) was inactive. In addition, the call (with CYP2C9 (gene 1559); with CYP2E1 (gene 1571); in the test with CYP4A11 (gene 1579); in test [5]; in test [6]; in test [7]) was inactive. The outcome (in [8]; in test [9]; in [10]; with CYP3A5 (gene 1577); in test [11]; in test [12]) was inactive. In test [13], the molecule was called inactive.

As to `O=c1c(O)c(-c2ccc(O)c(O)c2)oc2cc(O)cc(O)c12`, the result (with Caspase-3 (Homo sapiens); in [14]; in test [2]; in [3]; in [4]; with CYP2C8 (gene 1558)) was inactive. Besides, the outcome (with CYP2C9 (gene 1559); in the test with CYP2E1 (gene 1571); in test [5]; in test [6]; in test [7]; in test [8]) was inactive. In addition, the outcome (in the test with CYP3A5 (gene 1577); in [11]; in test [12]; in test [13]) was inactive. The AC50 in test [1] was 806 nM (active); with CYP4A11 (gene 1579), 50 µM (active).

As for `CC1=C(/C=C/C(C)=C/C=C/C(C)=C/CO)C(C)(C)CCC1`, the molecule was called inactive (with Caspase-3 (Homo sapiens); in test [1]; in [2]; with CYP2C9 (gene 1559); in [6]; in test [8]). The molecule was classed as inactive (in test [9]; in test [10]; in the test with CYP3A5 (gene 1577)). The AC50 in test [3] is 26.7 µM (active); in test [4] it was 43.5 µM (active); with CYP2C8 (gene 1558) it was 52.2 µM (active); with CYP2E1 (gene 1571) it was 52.2 µM (active); in the test with CYP4A11 (gene 1579), 15.5 µM (active); in test [5], 23.6 µM (active). Moreover, the AC50 was 52.2 µM (active) in [7], 26.3 µM (active) in [11], 22.2 µM (active) in test [12] and 21.9 µM (active) in [13].

`OC[C@@H](O)[C@@H](O)[C@H](O)[C@H](O)CO`: the molecule was classed as inactive (with Caspase-3 (Homo sapiens); in test [1]; in test [2]; in test [3]; in [4]; with CYP2C8 (gene 1558)). In addition, the call (in the test with CYP2C9 (gene 1559); in the test with CYP2E1 (gene 1571); with CYP4A11 (gene 1579); in test [5]; in [6]; in test [7]) was inactive. Also, the result (in test [8]; in test [9]; in [10]; in the test with CYP3A5 (gene 1577); in test [11]; in test [12]) was inactive. In test [13], the molecule was called inactive.
